The source of these data is the supplement of paper PMC11172423.

The structures appear in SMILES notation. Unmarked numbers belong to inactive results.

For the first test, the system named is Madurella mycetomatis MM55. Nature of the test: growth relative to untreated control; higher = less inhibition, active = 20 or less. To be noted: 25 µM. The protocol:
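Hyphal fragments of M. mycetomatis MM55 or F. senegalensis CBS197.79 in RPMI 1640/MOPS were exposed to each MMV COVID Box or Global Health Priority Box compound at 100 or 25 µM for 7 days at 37 °C. Viability was read with MTS (490 nm, M. mycetomatis) or resazurin (600 nm, F. senegalensis), background-corrected with a medium-only control and expressed as % growth relative to the untreated growth control. Inhibition of more than 80% was taken as growth inhibition.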
For the compound `ClC1=C(Cl)[C@@]2(Cl)[C@H]3C[C@@H](Cl)[C@H](Cl)[C@H]3[C@@]1(Cl)C2(Cl)Cl`, the growth is 104%.

Take `CC(F)c1ncnc(NCCc2ccc(OC(F)(F)F)cc2)c1Cl` (stereo not given): the growth is 11% (active).

`CCS(=O)c1c(C#N)nn(-c2c(Cl)cc(C(F)(F)F)cc2Cl)c1N` (stereo not given): the growth was 91.7%.

For `CNC(=O)O/N=C(/C)SC`, the growth was 112%.

`CCOP(=S)(OCC)Oc1cc(C)nc(C(C)C)n1`: the growth was 108%.

In the case of `CNC(=O)Oc1ccccc1OC(C)C`, the growth is 120%.

Regarding `N#CCNC(=O)c1cnccc1C(F)(F)F`, the growth was 109%.

In the case of `C=C(C)[C@H]1Cc2c(ccc3c2O[C@@H]2COc4cc(OC)c(OC)cc4[C@@H]2C3=O)O1`, the growth is 7.57% (active).

Consider `CNC(=O)c1cc(C#N)cc(C)c1NC(=O)c1cc(Br)nn1-c1ncccc1Cl`, for which the growth is 69.7%.

As for `C/C=C(\C)C(=O)O[C@H]1C[C@@H](OC(C)=O)[C@@]2(C(=O)OC)CO[C@H]3[C@@H](O)[C@@](C)([C@]45O[C@@]4(C)[C@H]4C[C@@H]5O[C@@H]5OC=C[C@@]54O)[C@H]4[C@]1(CO[C@]4(O)C(=O)OC)[C@@H]32`, the growth was 130%.

Take `CCN(Cc1ccc(Cl)nc1)/C(=C/[N+](=O)[O-])NC`: the growth is 86.9%.

`CC[C@H]1CN2CCc3cc(OC)c(OC)cc3[C@@H]2C[C@@H]1C[C@H]1NCCc2cc(OC)c(OC)cc21`: the growth was 84.8%.

As for `CCOc1ccc(C(C)(C)COCc2cccc(Oc3ccccc3)c2)cc1`, the growth was 97%.

`CC(C)(C#N)NC(=O)c1cc(Cl)cc(Cl)c1NC(=O)c1cc(Cl)nn1-c1ncccc1Cl`: the growth is 104%.

On to `O=C(NC(=O)c1ccccc1Cl)Nc1ccc(OC(F)(F)F)cc1`, for which the growth is 106%.

On to `COP(=S)(OC)Oc1ccc(Sc2ccc(OP(=S)(OC)OC)cc2)cc1`, for which the growth was 118%.

In the case of `O=C(NC(=O)c1c(F)cccc1F)Nc1ccc(Cl)cc1`, the growth was 99.6%.

`CC[C@H](C)[C@H]1O[C@]2(C=C[C@@H]1C)C[C@@H]1C[C@@H](C/C=C(\C)[C@@H](O[C@H]3C[C@H](OC)[C@@H](O[C@H]4C[C@H](OC)[C@@H](O)[C@H](C)O4)[C@H](C)O3)[C@@H](C)/C=C/C=C3\CO[C@@H]4[C@H](O)C(C)=C[C@@H](C(=O)O1)[C@]34O)O2.CO[C@H]1C[C@H](O[C@H]2[C@H](C)O[C@@H](O[C@@H]3/C(C)=C/C[C@@H]4C[C@@H](C[C@]5(C=C[C@H](C)[C@@H](C(C)C)O5)O4)OC(=O)[C@@H]4C=C(C)[C@@H](O)[C@H]5OC/C(=C\C=C\[C@@H]3C)[C@]54O)C[C@@H]2OC)O[C@@H](C)[C@@H]1O`: the growth is 75.2%.

As to `N#Cc1nn(-c2c(Cl)cc(C(F)(F)F)cc2Cl)c(NCc2ccccn2)c1SC(F)F`, the growth was 47.2%.

`FC(F)(F)c1cc(Cl)cc(Nc2nc3cnc(OC4CCC4)cc3n2[C@@H]2CCNC2)c1`: the growth was 79.6%.

The same test, now with this note: 100 µM.
Consider `ClC1=C(Cl)[C@@]2(Cl)[C@H]3C[C@@H](Cl)[C@H](Cl)[C@H]3[C@@]1(Cl)C2(Cl)Cl`, for which the growth was 130%.

Turning to `CC(F)c1ncnc(NCCc2ccc(OC(F)(F)F)cc2)c1Cl` (stereo not given), the growth is 10.1% (active).

In the case of `CCS(=O)c1c(C#N)nn(-c2c(Cl)cc(C(F)(F)F)cc2Cl)c1N` (stereo not given), the growth is 92.4%.

As for `CNC(=O)O/N=C(/C)SC`, the growth was 137%.

With `CCOP(=S)(OCC)Oc1cc(C)nc(C(C)C)n1`, the growth is 135%.

On to `CNC(=O)Oc1ccccc1OC(C)C`, for which the growth was 129%.

For the compound `N#CCNC(=O)c1cnccc1C(F)(F)F`, the growth is 142%.

Take `C=C(C)[C@H]1Cc2c(ccc3c2O[C@@H]2COc4cc(OC)c(OC)cc4[C@@H]2C3=O)O1`: the growth is 9.11% (active).

As to `CNC(=O)c1cc(C#N)cc(C)c1NC(=O)c1cc(Br)nn1-c1ncccc1Cl`, the growth was 55.9%.

With `C/C=C(\C)C(=O)O[C@H]1C[C@@H](OC(C)=O)[C@@]2(C(=O)OC)CO[C@H]3[C@@H](O)[C@@](C)([C@]45O[C@@]4(C)[C@H]4C[C@@H]5O[C@@H]5OC=C[C@@]54O)[C@H]4[C@]1(CO[C@]4(O)C(=O)OC)[C@@H]32`, the growth is 106%.

For `CCN(Cc1ccc(Cl)nc1)/C(=C/[N+](=O)[O-])NC`, the growth was 132%.

As to `CC[C@H]1CN2CCc3cc(OC)c(OC)cc3[C@@H]2C[C@@H]1C[C@H]1NCCc2cc(OC)c(OC)cc21`, the growth is 43.6%.

Consider `CCOc1ccc(C(C)(C)COCc2cccc(Oc3ccccc3)c2)cc1`, for which the growth was 116%.

Consider `CC(C)(C#N)NC(=O)c1cc(Cl)cc(Cl)c1NC(=O)c1cc(Cl)nn1-c1ncccc1Cl`, for which the growth was 116%.

For the compound `O=C(NC(=O)c1ccccc1Cl)Nc1ccc(OC(F)(F)F)cc1`, the growth is 112%.

Regarding `COP(=S)(OC)Oc1ccc(Sc2ccc(OP(=S)(OC)OC)cc2)cc1`, the growth is 118%.

With `O=C(NC(=O)c1c(F)cccc1F)Nc1ccc(Cl)cc1`, the growth was 81%.

`CC[C@H](C)[C@H]1O[C@]2(C=C[C@@H]1C)C[C@@H]1C[C@@H](C/C=C(\C)[C@@H](O[C@H]3C[C@H](OC)[C@@H](O[C@H]4C[C@H](OC)[C@@H](O)[C@H](C)O4)[C@H](C)O3)[C@@H](C)/C=C/C=C3\CO[C@@H]4[C@H](O)C(C)=C[C@@H](C(=O)O1)[C@]34O)O2.CO[C@H]1C[C@H](O[C@H]2[C@H](C)O[C@@H](O[C@@H]3/C(C)=C/C[C@@H]4C[C@@H](C[C@]5(C=C[C@H](C)[C@@H](C(C)C)O5)O4)OC(=O)[C@@H]4C=C(C)[C@@H](O)[C@H]5OC/C(=C\C=C\[C@@H]3C)[C@]54O)C[C@@H]2OC)O[C@@H](C)[C@@H]1O`: the growth is 55.6%.

Regarding `N#Cc1nn(-c2c(Cl)cc(C(F)(F)F)cc2Cl)c(NCc2ccccn2)c1SC(F)F`, the growth was 131%.

`FC(F)(F)c1cc(Cl)cc(Nc2nc3cnc(OC4CCC4)cc3n2[C@@H]2CCNC2)c1`: the growth is 64%.
